Screening results as filed in PubChem BioAssay.
mHTT-CaM PPI inh: disrupts binding of mutant huntingtin to calmodulin | P42858 | AlphaScreen His-mHTT/GST-CaM binding, luminescence | inhibition, % at 15 µM | 190,000 compounds, 3.6% hits | AID 1671202
Pf apPOL block: Pf-apPOL DNA polymerase inhibition; inhibition, % at 10 µM; Recombinant Pf-apPOL, molecular beacon fluorescence, 1.5 h; 210,000 compounds, 0.25% hits
Large screens that a line does not name were inactive; ! = repeats disagree. Hits are enriched below; roughly 3.5% of the tested compounds scored in any of these assays. No stated cut-off is given here; in the data, active means inhibition above about 50%; inactive means the rest.

COc1cccc(N2CC(C(=O)O)CC2=O)c1 (centres undefined)	none
O=C(NCc1ccccc1)/C(=C\c1ccc2c(c1)OCO2)NC(=O)c1ccco1	none
O=C(c1cccc(OCC2CCCN(C(=O)c3ccsc3)C2)c1)N1CCCCC1 (centres undefined)	none
COc1ccc(NC(=O)C2CC(=O)NC(Nc3nc(C)c4ccccc4n3)=N2)cc1 (centres undefined)	none
Cc1ccnc(Nc2nc(CC(=O)NCCc3cccs3)cs2)c1	none
Cc1cc(=O)n(CC(=O)Nc2cccc(F)c2)c(N2CCCC2)n1	none
CNC(=O)C(C1CCCC1)N1CCN(C(=O)c2cccc(OC)c2)CC1 (centres undefined)	none
O=C1C[C@@H]2CCN3C(=O)CCC[C@@H]([C@H]23)[C@@H]1Cc1ccccc1	none
O=C(Nc1nnc(-c2ccsc2)o1)C1(c2ccccc2)CCOCC1	mHTT-CaM PPI inh 100
Cc1cccc(NS(=O)(=O)c2ccc(C)c([N+](=O)[O-])c2)n1	none
COc1ccccc1C(=O)N1CCC2(CC1)NC(=O)N(Cc1ccc(Cl)cc1)C2=O	none
COc1cc(NC(=O)CSc2nc3nc(C)cc(C)n3n2)cc(OC)c1OC	none
CC1=NN(C(=O)c2cccc([N+](=O)[O-])c2)C(O)(c2ccc(Br)cc2)C1 (centres undefined)	mHTT-CaM PPI inh 66.0
Cc1ccc(NC(=O)N2CC3CCCN3c3ccccc32)cc1Cl (centres undefined)	mHTT-CaM PPI inh 89
Oc1cccc(C2c3cccn3CCCN2Cc2cc(Cl)ccc2O)c1 (centres undefined)	mHTT-CaM PPI inh 100
O=C(Nc1ccc(Nc2ccccc2)cc1)c1ccccc1I	mHTT-CaM PPI inh 70
c1ccc(-c2noc(-c3ccco3)n2)nc1	none
COc1ccc(C2CC(=O)C3=C(C2)Nc2ccccc2NC3c2ccc(Cl)s2)cc1OC (centres undefined)	mHTT-CaM PPI inh 56
O=[N+]([O-])c1ccc(C2Nc3ccc(F)cc3C3C=CCC32)cc1 (centres undefined)	mHTT-CaM PPI inh 91
CCCN1C(=O)Cc2cc(C(=O)N3CCN(c4cccc(C)c4)CC3)ccc21	none
O=C(NCc1ccncc1)c1cccc(N2CCNC(c3ccccc3)C2)n1 (centres undefined)	none
Cc1ccc(NC(=O)C2(c3ccccc3)CCOCC2)cc1	none
COc1ccccc1C(NC(=O)Cc1ccccc1)c1ccc2cccnc2c1O (centres undefined)	none
S=c1sc2c(N3CCc4ccccc43)ncnc2n1-c1ccccc1	none (no result: Pf apPOL block)
CC(C)(C)C(=O)NCCC1CC1(Cl)Cl (centres undefined)	none (no result: mHTT-CaM PPI inh)
COc1ccc(-c2cc3c(c4c2ccn4C)C2CCC3C2)cc1OC (centres undefined)	mHTT-CaM PPI inh 74
O=C(Nc1cccc(C(F)(F)F)c1)N1CCC(N2CCN(Cc3ccccc3)C2=O)CC1	none
CCc1nc(NC(C)CC)c2cnn(-c3ccccc3Cl)c2n1 (centres undefined)	none
O=C(c1ccc(=O)[nH]n1)N1CCN(c2ccc(-c3ccccn3)nn2)CC1	mHTT-CaM PPI inh 100
COc1ccc(CCNC(=O)N2CCN(Cc3nc4ccccc4[nH]3)CC2)cc1	mHTT-CaM PPI inh 100
COc1ccc(-c2n[nH]c(C)c2Oc2ccc(F)cc2)c(O)c1	none
CCOc1ccc2noc3c2c1C(=O)c1ccccc1-3	none
COCCn1cc2c3c(cccc31)CN(C(=O)c1ccc(OC)cc1C)CC2	mHTT-CaM PPI inh 51.4
CCc1ccc(C(=O)Nc2c(C)nc3scc(C)n3c2=O)cc1	none
O=C(NCC1(c2ccccc2)CCCC1)c1ccccc1F	none
Cc1cc(/C=C2\NC(=O)NC2=O)c(C)n1-c1cccc(I)c1	mHTT-CaM PPI inh 91
Cn1cccc1C(CNC(=O)C(=O)Nc1cc(F)ccc1F)N1CCCCCC1 (centres undefined)	none
COc1ccc(-c2ccc[nH]2)cc1	mHTT-CaM PPI inh 62
COc1ccc(C2=NN(C(C)=O)C(c3ccc(Cl)cc3)C2)cc1 (centres undefined)	none (no result: mHTT-CaM PPI inh)
Cc1cc(Cl)ccc1N=Cc1nc(-c2ccc(Cl)cc2)oc1O	none
CCc1ccc(C2CC(c3ccccc3Cl)Nc3nc(N)nn32)cc1 (centres undefined)	mHTT-CaM PPI inh 52
Cc1ccc(-c2noc(-c3ccc(NC4CC4)nc3)n2)cc1	none
Cc1ccc(-c2cn3cc(C(=O)NC(C)c4cccnc4)ccc3n2)cc1 (centres undefined)	mHTT-CaM PPI inh 51
Cn1nc(COc2ccc(F)cc2)c2c1CCN(C(=O)Nc1cccc(C(F)(F)F)c1)C2	mHTT-CaM PPI inh 59
CN1c2ccccc2C(C)(C)C12C=Cc1cc(Br)cc([N+](=O)[O-])c1O2 (centres undefined)	none (no result: mHTT-CaM PPI inh)
COCCNC(=O)c1cnn2c(C)c(Cc3cccc(Cl)c3)c(C)nc12	none
COc1cccc(C(=O)N=c2scc(C)n2CC(=O)N2CCCC2)c1	none
CC(=O)Nc1ccc2c(c1)OCCO2	none (no result: mHTT-CaM PPI inh)
Cc1nonc1-c1ccnc2nnc(N)n12	none (no result: Pf apPOL block)
CC(=O)Nc1nnc2ccccn12	none
COc1c(C(=O)N2CCOCC2)sc2ccc(F)cc12	none
O=c1ccc(S(=O)(=O)N2CCOCC2)cn1Cc1cccc(Cl)c1	none
Cc1ccc(N2CCN(C(=O)c3cccc4[nH]cc(CN5CCCC5)c34)CC2)cc1	mHTT-CaM PPI inh 78
Cc1cc(C)nc(SCCCn2c(=O)[nH]c3ccccc32)n1	none
CCOc1cc(/C=C(\C#N)c2nc3ccc(C)cc3[nH]2)cc(I)c1O	mHTT-CaM PPI inh 80
CCCCN(CC)C(=O)C1c2ccccc2C(=O)N(CCOC)C1c1ccc(F)cc1 (centres undefined)	none
Cc1ccc2[nH]c3c(c2c1)CC(NC(=O)CC(C)C)CC3 (centres undefined)	mHTT-CaM PPI inh 92.6
O=C(COc1ccc(Cl)cc1Cl)N1CCN(c2ccccc2F)CC1	none
O=S(=O)(N=C1SCCS1)c1ccccc1	none
CC1=NN(c2ccccc2)C(=O)/C1=C/c1ccc(Br)s1	none
Cc1ccc(NC(=O)c2cc(S(=O)(=O)N3CCCCCC3)ccc2F)cc1Cl	none
CCCCOc1ccc(C2=N/C(=C\c3ccc(N(C)C)cc3)C(=O)O2)cc1	none
CC(=O)Nc1ccc(NC(=O)C2CC(=O)N(c3ccc(F)cc3)C2)cc1 (centres undefined)	none
CC(C)NC(=O)c1csc(COc2ccc(Cl)cc2)n1	none
CC1=C(C(=O)Nc2cccc(C(F)(F)F)c2)C2(CCCCCC2)OC1=O	mHTT-CaM PPI inh 98
